Results on 30 compounds are retold here after PubChem BioAssay.

A number with no mark means an inactive call. The source made the active and inactive calls.
Also: test concentration not given here.

A short description of one experiment: yeast growth modulation, basal conditions, primary screen, YJM789 clinical isolate, OD600, 24 h (AID 1089).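 Also: growth of clinical yeast isolate S. cerevisiae YJM 789 seeded 1000 cells per well.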 To be noted: S. cerevisiae YJM789 growth, higher = more signal, called active from +8 up or from −8 down.
As to `O=C1OCCC/C=C\[C@H]2OC34C=CCN(c5ccc6ccccc6c5)C(=O)[C@H]3N(CCCCCO)C(=O)[C@@H]4C12` (stereo not given in full), the z-score is -1.56.
Still for that read-out and setting: the value for `C#CCN1[C@@H](Cc2ccc(O)cc2)C(=O)O[C@H](Cc2ccccc2)[C@@H]1/C=C/C1CC1` was -0.257.
Consider `COCCCNC(=O)[C@@H]1c2ccccc2C(=O)N(Cc2ccccc2)[C@H]1c1ccc(CO)cc1`, for which the z-score is -1.29.
For `COc1cc2c(cc1O)C(c1cccs1)N(Cc1ccc([N+](=O)[O-])o1)CC2` (stereo not given), the z-score was -2.77.
As for `C=C(CCCC)/C(=C/C[C@@H](OC(C)=O)c1ccccc1OCCO)c1cc(C(=O)OC)ccc1OC`, the z-score was 1.03.

A short description of another experiment: fission yeast growth modulation, primary screen, strain 972, OD600, 24 h, no modulator (AID 1090).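 Also: basal condition with compound alone and no growth modifier present.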 To be noted: S. pombe 972 growth, higher = more signal, called active from +8 up or from −8 down.
As for `OB1C=CCC(CCc2ccccc2)O1` (stereo not given), the z-score was -2.06.
`CCCCCCc1nc(-c2ccc(-c3ccc(Cl)c(Cl)c3)o2)c(C)c2c1[Si](C(C)C)(C(C)C)OC2`: the z-score was -3.62.
`O=C1NC(=O)C2C1C=CC(C(O)C=Cc1ccc([N+](=O)[O-])cc1)N2Nc1ccc(Cl)cc1Cl` (stereo not given): the z-score was -1.23.
With `Cc1ccc(S(=O)(=O)N2C[C@@H](C(=O)O)[C@H](Sc3ccccc3)C[C@H]2c2ccccc2)cc1`, the z-score is 0.972.
On the same count and under the same terms, the value for `COC(=O)[C@@]1(Cc2ccccc2)[C@H]2c3cc(C(=O)N(C)C)n(CCc4c[nH]c5ccc(O)cc45)c3C[C@H]2CN1C(=O)c1ccccc1` was 1.25; that for `C=CC[C@]1(C(N)=O)COC(c2ccc(OCCCO)cc2)=N1` was -1.09.
On to `O=C(CS)NCCCCCNC(=O)[C@@H]1C[C@@H]2C(=O)NCC(=O)N2[C@@H]1c1ccc(O)cc1`, for which the z-score is -0.771.
Take `COc1cc(OC)c(C(O)C2C=CC3C(=O)NC(=O)C3N2Nc2ccccn2)cc1Br` (stereo not given): the z-score was -0.289.
On to `NC(=O)[C@@]1(Cc2ccccc2)N=C(c2ccc(OCCCO)cc2)O[C@H]1c1ccccc1`, for which the z-score is 1.04.
Same read-out and setting: the value for `C=CCN1C(=O)[C@]2(O[C@H](CCO)[C@@H]([Si](C)(C)c3ccc(OC)cc3)[C@@H]2C)c2cc(N(C=O)c3ccccc3)ccc21` was 0.859.
On to `O=C(CS)NCCCCCNC(=O)[C@H]1C[C@H]2C(=O)NCC(=O)N2[C@H]1c1cccc(OCCO)c1`, for which the z-score was 0.145.
`CC(c1ccccc1)C(O)C1C=CC2C(=O)N(C)C(=O)C2N1NC(=O)OC(C)(C)C` (stereo not given): the z-score is 0.0391.
`CO[C@H]1O[C@H](CO)[C@@H](OC(=O)Nc2ccccc2)[C@@H]2OC(=O)[C@@H](Cc3ccc4ccccc4c3)C/C=C/C[C@H](Cc3ccc4ccccc4c3)C(=O)O[C@@H]12`: the z-score is -1.57.
Regarding `CCCC[C@@H]1C[C@H]1[C@@H](NC(=O)c1cccnc1)c1ccc(Cl)cc1`, the z-score is -15.4 (active).
As for `[N-]=[N+]=NCc1ccccc1[C@@H]1OC(c2ccc(OCCCO)cc2)=N[C@]1(CCS(=O)(=O)c1ccccc1)C(N)=O`, the z-score was -1.17.
For `COc1ccc(CCNC(=O)[C@@]2(c3ccc([N+](=O)[O-])cc3)CC(=O)N(CC34CC5CC(CC(C5)C3)C4)[C@@H]2c2ccc(CO)cc2I)cc1`, the z-score is 0.369.
On the same count and under the same terms, the same measure for `COC(=O)[C@H](Cc1ccccc1)N[C@H](/C=C/C1CC1)[C@@H](O)Cc1ccccc1`: -5.75.
For `COc1ccc(C(O)C2C=CC3C(=O)N(C)C(=O)C3N2N(c2ccccc2)c2ccccc2)c2ccccc12` (stereo not given), the z-score is 0.954.
For the compound `CC(C)(C)OC(=O)CC[C@]1(C(N)=O)N=C(c2ccc(OCCCO)cc2)O[C@H]1c1ccccc1`, the z-score is 0.256.
`COC(=O)[C@@]1(Cc2ccccc2)[C@H]2c3cc(C(=O)N(C)C)n(Cc4ccc(OC)c(OC)c4)c3C[C@H]2CN1C(=O)c1ccccc1`: the z-score was 0.836.
With `COCC(=C=CC[C@H](O)c1ccccc1OCCO)CCO`, the z-score was -0.5.
`[N-]=[N+]=NCc1ccccc1[C@@H]1OC(c2ccc(OCCCO)cc2)=N[C@]1(CCS(=O)(=O)c1ccccc1)C(=O)N1CCCCC1`: the z-score is 0.454.
As for `C=C(C)[C@@H]1CC=C(C(O)C2C=CC3C(=O)NC(=O)C3N2Nc2ccc(Cl)cc2Cl)CC1` (stereo not given in full), the z-score was -5.22.
Turning to `O=C(O)[C@H]1C[C@H]2C(=O)N3CCC[C@H]3C(=O)N2[C@H]1c1ccc(O)cc1`, the z-score is -0.613.
With `[N-]=[N+]=Nc1ccccc1C[C@]1(C(=O)NCC(O)CO)N=C(c2ccc(OCCCO)cc2)O[C@H]1c1ccccc1` (stereo not given in full), the z-score was 0.0558.
